Screen size: about 53,000 sequences; about 3,700 (7%) were called active. This excerpt belongs to a sample that is enriched for actives. Unmarked numbers belong to inactive results.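 How the source made its calls: active means gene knockdowns whose robust z-score for IL-1 alpha signal is at least 2 or at most -2, so actives lie on both sides; inactive means the rest.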

The assay in a line: Components of the Cytosolic LPS Sensing Pathway: Gene Identification via Genome-wide siRNA Screen.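 Further: robust z of the log signal after scaling to non-targeting control siRNA wells of the plate.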 To be noted: RAW264.7 macrophages, IL-1a HTRF, actives lie on both sides, screened at 100 nM (by protocol), cells primed 5 h with Pam3CSK4 first. The gist of the method: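 Cells (RAW264.7, 1×10^4 per well) were transfected with siRNA at 100 nM and cultured 48h at 37 degrees C. Pam3CSK4 was added for 5 hours; LipidA transfection followed for 24 hour. IL-1a was then measured by HTRF.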
On to “GGCGUAAACAUGGUGUGCATT against Taok3”, for which the z-score is -0.807. In the case of GGAGGGACAUGGAGAUUACTT against Ptpn18, the z-score was 3.15 (active). In the case of CCCUGUAAAGAUCGAGAAGTT against Zfp296, the z-score was 0.241. For GCGAGAGUUUUUCUUCAACTT against Hoxc11, the z-score is 0.385. In the case of GCUCUACUGCUUCCUUGUUTT against Olfr229, the z-score was -0.338. As to CCAUUGAAUCAGUUGAAGUTT against Slc5a7, the z-score is 1.21. The value for GGGCACUGGAACAGAUUUUTT against Ccnh was 4.27 (active). In the case of GCACUUGUGACUUAUUGGATT against Vmn2r-ps11 it was 0.506; in that of CCAUCUAUCAACUUCUACATT against Sat1, -0.34; in that of GGAAGUUACUGUGAGAUAATT against Mtbp, 0.265. The value for GGACUUCAACAACUGCUCUTT against Polr1a was 2.28 (active). With GGUAAUCUCCAAAAAACCATT against Lilra6, the z-score was -0.863.

In the case of GGUGAAAGACCAUUUAUUUTT against Zxdc, the z-score is 0.657. Regarding GUACAAGUGUGGACCCUUATT against Chchd2, the z-score is 0.409.

Consider CGAGGAUGCUUUUUAAAAATT against Inip, for which the z-score is -0.0653. In the case of GCUGCUCGUUAAAGCCGGATT against Ankrd6 it was 2.92 (active); in that of CGUGGACUUAAUAUUUCAGTT against Btbd7, 0.685. Take GGUGAAAAGAGAUUUGAAUTT against Sp4: the z-score was 0.587. Turning to GGAAGAUGAAGAGUCAGAGTT against Setd1b, the z-score was -2.52 (active).

For the sequence GGAGAAAAGAGUUUGCCCGTT against Wfdc12, the z-score was -0.329. Take GGCAGCAGUUAUUGUGGAUTT against Ly6a: the z-score is 0.693. GCUUAAGAGAUUCAAAUUGTT against Olfr1317: the z-score is 0.036. With GCACAACAUCACGGUGAACTT against Adcy5, the z-score was -0.672.

Regarding GGCCUUGUAUAAAACACAUTT against Pah, the z-score was 0.293.

As to CCAAUCUUAGUCAUCCAUUTT against Foxo6, the z-score is -2.27 (active). In the case of GCACAGUAACCUAAAAUACTT against Tanc2 it was -1.48; in that of GGUGACACAGCUGCUUUUCTT against Dact2, 0.107; in that of GGAAAAGUGGUGAACGACATT against Tm4sf4, 0.798.

On to GGAGGACCUUCAGAAACUCTT against Gdap2, for which the z-score is 1.14. In the case of GGAUGGACUAAAUGAUGAUTT against Ythdf2, the z-score was -0.00923.
